Vaccinia Venus = vaccinia inhibition (Venus reporter); Vaccinia virus Venus reporter expression, fluorescence; Potency, µM (doses to about 36.5 µM), hits mostly inhibitors; 330,000 tested, 0.46% active; calls by dose curve; tested in A549 cells; further: nearly all actives have a fitted effect of over 30% in size
MARV entry inh = blocks Marburg virus binding to or entry into cells | Marburg virus pseudotyped entry inhibition, cell reporter | Potency, µM (series often up to 37.8 µM), most hits filed as inhibitors | 300,000 tested, 1.8% active | AID 540276; calls by dose curve; tested in HEK293 cells
HCMV antiviral = human cytomegalovirus inhibition | HFF cells, HCMV-luciferase reporter, 72 h; active compounds read low | activity change, negative = inhibition, % at 57.5 µM | 410,000 tested, 4.5% active; in the data active means activity change below about -60%; inconclusive means no clear call, values can overlap the other calls; inactive means above about -39%
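Steps: HFFs plated, 16 h 37C; compounds added; HCMV-luciferase added to MOI 1 PFU/cell; 72 h 37C; OneGlo reagent, 5 min room temperature; luminescence read, normalized to controls.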
VACV mCherry inh = inhibitors of vaccinia virus infection (mCherry reporter signal) | 310,000 tested, 0.63% active | Vaccinia virus mCherry reporter infection, fluorescence | Potency, µM (highest dose often 36.5 µM), actives largely listed as inhibitors | AID 720579; calls by dose curve; tested in A549 cells; further: nearly all actives have a fitted effect of over 35% in size
FMDV antiviral = antivirals against foot and mouth disease virus | FMDV antiviral cell-based qHTS | Potency, µM (highest dose often 57.9 µM), usual class: inhibitors | 410,000 tested, 1.2% active; calls by dose curve; tested in HEK293T cells; further: read-out not given here; nearly all actives have a fitted effect of over 45% in size
LASV entry inh = blocks Lassa virus binding to or entry into cells | Lassa virus pseudotype entry inhibition, cell reporter | Potency, µM (highest dose often 37.9 µM), usual class: inhibitors | 300,000 tested, 1.2% active | AID 540256; calls by dose curve; tested in HEK293 cells; further: nearly all actives have a fitted effect of over 50% in size
Large screens that a line does not name were inactive. Rows were chosen to be rich in hits. Some 6.5% of all compounds tested hit in one or more screens of this group.

O=S(=O)(c1ccc(NC(=S)NCc2ccco2)cc1)N1CCCC1	none
Cc1c([N+](=O)[O-])cnc2ccccc12	none (no result: MARV entry inh, HCMV antiviral, FMDV antiviral, LASV entry inh)
N/C(=N\OC(=O)c1ccc(Cl)cc1[N+](=O)[O-])c1ccccn1	MARV entry inh inconclusive, LASV entry inh inconclusive
COCCn1c(=NC(=O)c2ccc(S(=O)(=O)N3CCc4ccccc4C3)cc2)sc2cc(S(N)(=O)=O)ccc21	none
Cc1ccc(S(=O)(=O)N2CCOCC2)cc1NC(=O)c1cc2ccccc2oc1=O	HCMV antiviral -101
CCc1ccc(NC(=O)CSc2nc(=O)n(Cc3ccncc3)c3c2CCC3)cc1	Vaccinia Venus inconclusive, FMDV antiviral inconclusive (no result: MARV entry inh)
COc1ccc(C(=O)Nn2c(SCC(=O)NC3CCCCC3)nc3ccccc3c2=O)cc1	MARV entry inh inconclusive, FMDV antiviral 13µM, LASV entry inh inconclusive (no result: Vaccinia Venus, VACV mCherry inh)
Cc1cc(S(=O)(=O)NCCc2csc(-c3cccc(F)c3)n2)ccc1F	Vaccinia Venus 11µM, VACV mCherry inh inconclusive (no result: MARV entry inh)
CCOC(=O)CCC(NC(=O)CCC(=O)NC(CCC(=O)OCC)C(=O)OCC)C(=O)OCC (stereo not given)	none
CC/C(=N\N1CCCCCC1)c1c(O)n(-c2ccc(C)cc2)c(=O)[nH]c1=O	LASV entry inh 0.4µM
c1ccc2sc(Sc3ncnc4sccc34)nc2c1	MARV entry inh inconclusive
C[C@@H]1CN([C@@H](C)CO)C(=O)CCCn2cc(nn2)CO[C@H]1CN(C)S(C)(=O)=O	none (no result: Vaccinia Venus, MARV entry inh, VACV mCherry inh, FMDV antiviral, LASV entry inh)
C[C@@H]1C=CCCO[C@]12C(=O)Nc1ccccc12	none (no result: Vaccinia Venus, HCMV antiviral, VACV mCherry inh, FMDV antiviral, LASV entry inh)
Cc1nc2cc(NC(=O)c3ccc(S(=O)(=O)N(C)c4ccccc4)cc3)ccc2o1	MARV entry inh inconclusive, HCMV antiviral -69, FMDV antiviral 22µM
CN(Cc1ccon1)C(=O)c1cnn(-c2ncc3c(n2)-c2ccccc2CCC3)c1C1CC1	none (no result: MARV entry inh, HCMV antiviral, LASV entry inh)
C=CCn1c(SCC(=O)Nc2ccc(C(=O)O)cc2)nc2sc(C)c(C)c2c1=O	none (no result: Vaccinia Venus, MARV entry inh, VACV mCherry inh, LASV entry inh)
O=C(C1CCC(CNS(=O)(=O)c2cccs2)CC1)N1CCN(c2ccc(Cl)cc2)CC1 (stereo not given)	Vaccinia Venus inconclusive, HCMV antiviral -93.0, VACV mCherry inh inconclusive, FMDV antiviral 31.6µM, LASV entry inh inconclusive (no result: MARV entry inh)
CCN(CC)S(=O)(=O)c1ccc2c(c1)c(=O)c(C(=O)NCc1ccc3c(c1)OCO3)cn2C	none (no result: Vaccinia Venus, HCMV antiviral, VACV mCherry inh, FMDV antiviral)
CCOc1ccc2nc(NC(=O)c3ccccn3)sc2c1	Vaccinia Venus inconclusive, MARV entry inh inconclusive, HCMV antiviral -99.8, VACV mCherry inh 7.94µM, LASV entry inh inconclusive
CCC(C(=O)Nc1ccc(C(=O)OC)cc1)n1nc(-c2ccc(C)cc2)c2c(c1=O)CCCC2 (stereo not given)	MARV entry inh inconclusive, FMDV antiviral inconclusive
COc1ccc(-c2nn(-c3ccccc3)cc2C(=O)n2nnc3ccccc32)cc1	FMDV antiviral 20µM
Cc1cc(NC(=O)COC(=O)c2c(Cl)cccc2Cl)no1	HCMV antiviral -68 (no result: Vaccinia Venus, MARV entry inh, VACV mCherry inh, LASV entry inh)
CC(C)(C)c1ccc(C(=O)n2cnc3ccccc32)cc1	FMDV antiviral inconclusive (no result: Vaccinia Venus, MARV entry inh, VACV mCherry inh, LASV entry inh)
CCNc1ncc2nc(-c3cccs3)c(=O)n(Cc3cccs3)c2n1	none (no result: Vaccinia Venus, MARV entry inh, HCMV antiviral, VACV mCherry inh, LASV entry inh)
CCOC(=O)c1sc(NC(=O)CN(CC(C)C)CC(C)C)c(C(=O)OCC)c1C	MARV entry inh inconclusive, HCMV antiviral -95 (no result: Vaccinia Venus, VACV mCherry inh)
CCCn1c(=O)c2sccc2n2c(CCCC(=O)N3CCN(c4cccc(C)c4C)CC3)nnc12	FMDV antiviral 16µM (no result: MARV entry inh)
COc1ccc(OC)c(C(=O)N2CCc3c(cnc(C)c3CNS(=O)(=O)N(C)C)C2)c1	none (no result: MARV entry inh, HCMV antiviral, LASV entry inh)
COc1ccc(CC(=O)NNc2ncnc3c2cnn3-c2ccccc2)cc1	LASV entry inh 5.2µM
COc1ccc(/C=C/C(=O)c2cc(Br)ccc2O)cc1OC	none (no result: Vaccinia Venus, MARV entry inh, VACV mCherry inh, LASV entry inh)
Cc1ccc(-n2c(C)nc3c(cnn3-c3ccccc3Cl)c2=O)cc1C	none (no result: Vaccinia Venus, VACV mCherry inh)
CC(C)C[C@H](NC(=O)[C@H](CCCCN)NC(=O)[C@H](CCCNC(=N)N)NC(=O)[C@H](C)NC(=O)[C@H](CO)NC(=O)[C@H](CCCCN)NC(=O)[C@H](CCCNC(=N)N)NC(=O)[C@H](C)NC(=O)CNC(=O)[C@@H](NC(=O)[C@H](Cc1ccccc1)NC(=O)CNC(=O)CNC(=O)[C@@H](N)Cc1ccccc1)[C@H](C)O)C(=O)N[C@@H](C)C(=O)N[C@@H](CC(N)=O)C(=O)N[C@@H](CCC(N)=O)C(=O)O	none (no result: MARV entry inh, HCMV antiviral, LASV entry inh)
CCOC(=O)c1c(S(=O)(=O)N2CCC(C(=O)NCc3ccccc3Cl)CC2)c(C)n(C)c1C	none (no result: MARV entry inh)
CCCCCn1c(=O)c(C(=O)Nc2ccccc2S(N)(=O)=O)c(O)c2ccccc21	Vaccinia Venus inconclusive, MARV entry inh inconclusive, HCMV antiviral -101, LASV entry inh inconclusive
C=CC[C@@H](CC(=O)N[C@@H](CO)Cc1ccccc1)C(=O)NC[C@H](OC(=O)[C@@H](CC=C)Cc1ccc(F)cc1)c1ccccc1	Vaccinia Venus inconclusive, HCMV antiviral -64.0, FMDV antiviral inconclusive (no result: MARV entry inh, LASV entry inh)
C[N+]1(CC(=O)c2ccc(Oc3ccc(C(=O)C[N+]4(C)CCOCC4)cc3)cc2)CCOCC1	none (no result: MARV entry inh, HCMV antiviral, FMDV antiviral, LASV entry inh)
CCN1CCN(C(=O)c2ccc3c(c2)N(Cc2ccc(Cl)cc2)C(=O)c2ccccc2S3(=O)=O)CC1	HCMV antiviral -60.6
Cc1cccc(NC(c2cccc(Cl)c2)c2ccc3cccnc3c2O)n1 (stereo not given)	Vaccinia Venus inconclusive, MARV entry inh inconclusive, HCMV antiviral -98, VACV mCherry inh inconclusive, LASV entry inh 10µM
CCn1ccc2cc(S(=O)(=O)N3CCC(C(=O)NCc4ccc(OC(C)C)cc4)CC3)ccc21	none (no result: MARV entry inh)
COc1cc2ccccc2cc1C(=O)OCC(=O)Nc1ccc(Br)cc1	none (no result: MARV entry inh, HCMV antiviral, FMDV antiviral, LASV entry inh)
NS(=O)(=O)c1ccc(CCNC(=S)Nc2ccc(F)cc2)cc1	HCMV antiviral -60.6
Cn1nnnc1Sc1ncnc2scc(-c3ccc(Cl)cc3)c12	HCMV antiviral -98.1, FMDV antiviral 20µM (no result: Vaccinia Venus, MARV entry inh, VACV mCherry inh, LASV entry inh)
CC(=O)Nc1ccc(-c2csc(Nc3ccc(Cl)cn3)n2)cc1	Vaccinia Venus inconclusive, MARV entry inh inconclusive, HCMV antiviral -61, FMDV antiviral 25µM
CCCCCCCCCCOC(=O)Cn1c(COc2ccc(OC)cc2)[n+](C)c2ccccc21	Vaccinia Venus 11µM, MARV entry inh 3.2µM, VACV mCherry inh inconclusive, FMDV antiviral inconclusive, LASV entry inh inconclusive (no result: HCMV antiviral)
Cc1nc2c(cnn2-c2ccccc2Cl)c(=O)n1-c1ccc(N2CCC(C)CC2)cc1	MARV entry inh inconclusive, HCMV antiviral -63, LASV entry inh inconclusive (no result: Vaccinia Venus, VACV mCherry inh)
Cc1cccc(NC(=O)c2cc(-c3ccccn3)nc3ccccc23)c1C	MARV entry inh inconclusive, FMDV antiviral 14µM, LASV entry inh inconclusive
N#Cc1ccc(CN2CCN(C(=O)CNC(=O)Cc3cccc4ccccc34)CC2)cc1	MARV entry inh inconclusive, HCMV antiviral -68, VACV mCherry inh inconclusive, FMDV antiviral inconclusive, LASV entry inh inconclusive
O=C(Cc1cccc2ccccc12)Nc1ccccc1C(=O)O	MARV entry inh 15µM, HCMV antiviral inconclusive, LASV entry inh inconclusive (no result: Vaccinia Venus, VACV mCherry inh)
CCC(C(=O)NC(C)c1ccccc1)C(=O)NC(C)c1ccccc1 (stereo not given)	MARV entry inh inconclusive
COc1cc(NC(=O)c2ccc([N+](=O)[O-])o2)ccc1NC(=O)c1cccs1	Vaccinia Venus 10µM, MARV entry inh inconclusive, VACV mCherry inh 10µM, LASV entry inh inconclusive
CCCCn1c(NC(=O)c2ccccc2Cl)c(C#N)c2nc3ccccc3nc21	MARV entry inh 21µM, HCMV antiviral -60 (no result: Vaccinia Venus, VACV mCherry inh)
Cc1cccc(N2CCN(S(=O)(=O)c3cc(C(=O)Nc4ccc(Oc5ccccc5)cc4)ccc3F)CC2C)c1 (stereo not given)	HCMV antiviral -64.0, FMDV antiviral inconclusive, LASV entry inh inconclusive (no result: MARV entry inh)
Cn1nc(C(F)(F)F)c2cc(C(=O)Nc3ccc(C(F)(F)F)cc3)sc21	MARV entry inh inconclusive, HCMV antiviral -106.3, FMDV antiviral inconclusive, LASV entry inh inconclusive

Screening results: PubChem BioAssay, National Center for Advancing Translational Sciences (NCATS)
